40 compounds from ChEMBL document CHEMBL3988442, “University of Dundee, Small-Polar-MMV Screening Library” (2021) can be followed below.

The structures appear in SMILES notation.

The experiment deals with Shiga toxin 2 (Escherichia coli O157:H7) (UniProt P09385+P09386). Briefly: E. coli 0.157:H7 Shiga Toxin SOP - stx2 screening assay. As to conditions: 30 µM. Type of experiment: functional. More on the design: scale not given: direction of the effect not stated beside the values.
Regarding `O=C(c1ccc(Cl)c(Cl)c1)N1CCCC(n2cncn2)C1` (stereo not given), the Percent Effect is 15.6%.

As for `N#Cc1cc(NC(=O)C2CC=CC2)ccc1N1CCC(O)CC1`, the Percent Effect was -9.47%.

In the case of `CN(Cc1ccsc1)C(=O)Nc1cccnc1N1CCCC1`, the Percent Effect was -69.4%.

Consider `Cn1ncc2c(=O)[nH]c(CN3CCCC3Cc3ccccc3)nc21` (stereo not given), for which the Percent Effect was determined as 35.6%.

In the case of `Cc1ncc(CNC(=O)CCc2cccc(F)c2)c(C2CCCN2C)n1` (stereo not given), the Percent Effect is -9.03%.

In the case of `CC(C)CS(=O)(=O)CC(=O)N(C)Cc1ccc(OC(F)F)cc1`, the Percent Effect was found to be 4.95%.

Regarding `COCCN1CCN(Cc2cccc(C(=O)N(C)C)c2)CC1C` (stereo not given), the Percent Effect was -34.7%.

On to `CC(=O)c1cccc(NC(=O)Cn2cc(I)cn2)c1`, for which the Percent Effect is -55.6%.

Take `COc1ccc(C(C)=O)c(OCC(=O)NC(C)c2ccc(F)cc2)c1` (stereo not given): the Percent Effect was -1.68%.

Take `CCn1c(N)nc2cc(C(=O)NCCc3sccc3C)cnc21`: the Percent Effect is -89%.

For the compound `Cc1ncnc(NCc2cc3n(n2)CCCN(S(C)(=O)=O)C3)c1C`, the Percent Effect amounted to 12.4%.

For `O=C(N1CCOCC1)[C@@]12CCO[C@@H]1CCN(CC1CCCCC1)C2`, the Percent Effect is -36.5%.

On to `O=C(Cc1ccc2c(c1)OCCO2)N1CCCC(n2ccnc2)C1` (stereo not given), for which the Percent Effect was -18.9%.

On to `CN1C(=O)C[C@@H]2[C@@H]1CCN2C(=O)c1ccc[nH]1`, for which the Percent Effect was -6.89%.

Regarding `Cc1nc(C)n(CC2CCCN(Cc3nc(C)c(C)o3)C2)n1` (stereo not given), the Percent Effect came to 5.16%.

For `CCCS(=O)(=O)c1ncc(CN2CCC(CO)CC2)n1CC1CCCO1` (stereo not given), the Percent Effect was -15.9%.

As to `CC(C)S(=O)(=O)NCC1CCCN(C(=O)c2ccc3c(c2)OCCO3)C1` (stereo not given), the Percent Effect is -18.1%.

For `O=C(Cn1ccc2ccccc21)NCc1ccc(C(=O)O)cc1`, the Percent Effect stood at 6.55%.

`CN1Cc2c(C(=O)Nc3cccnc3)ncn2-c2ccccc2S1(=O)=O`: the Percent Effect worked out at 6.47%.

Regarding `CCNC(=O)N1CCC2(C1)c1ccccc1S(=O)(=O)N2CCC(C)C` (stereo not given), the Percent Effect is -1.22%.

In the case of `Cn1ncc2c(N3CCN(C(N)=O)CC3)nc(C3CCCC3)nc21`, the Percent Effect was -24.2%.

Regarding `Cc1nn(C)c(N2CCOCC2)c1CNCc1nccs1`, the Percent Effect came to 28.1%.

In the case of `Cn1cc(CN2CC[C@@H]3O[C@H](C(=O)N4CCOCC4)C[C@@H]32)cn1`, the Percent Effect was -23.7%.

Turning to `CCNc1cc2c(nn1)CCN(C(=O)c1ccnc(N(C)C)c1)C2`, the Percent Effect is 3.23%.

Turning to `Cc1nc(CCC(=O)NC2CCC2)cc(C2CCNCC2)n1`, the Percent Effect is -6.49%.

`CCOCC(O)CN1CCN(C(=O)c2ccc(OC)cc2F)CC1` (stereo not given): the Percent Effect is -5.15%.

For `Cc1nsc(N2CCCN(c3nc(C4CC4)ns3)CC2)n1`, the Percent Effect was -18.6%.

In the case of `COc1cc(CNC2CCCc3c2cnn3C)cc(OC)c1` (stereo not given), the Percent Effect was found to be 18.7%.

Regarding `NC(=O)C1CCN(Cn2nc(-c3ccccc3)oc2=O)CC1`, the Percent Effect is -53.5%.

On to `NC(=O)CC1CCN(C(=O)NCc2ccccc2-n2cccn2)CC1`, for which the Percent Effect is -4.75%.

Turning to `CN1CCC(NC(=O)NCCNc2ccccn2)CC1`, the Percent Effect is -5.67%.

For `CSCc1cccc(S(=O)(=O)N2CCSCC2)c1`, the Percent Effect is 0.0259%.

`O=C(Nc1cccc2c1CCCC2)C1CCCN1c1nccs1` (stereo not given): the Percent Effect was -43.4%.

Take `Cc1cccc(CN2C[C@@H]3COC[C@]3(CNC(=O)c3ccsc3)C2)n1`: the Percent Effect is -15.8%.

`CC(=O)N1CCC(Cc2cnc(-c3c(C)n[nH]c3C)cn2)C1` (stereo not given): the Percent Effect is -7.52%.

Turning to `CC(C)NC(=O)N1CCN(Cc2ccccn2)CC2(CC(=O)N(C)C2)C1` (stereo not given), the Percent Effect is -14.2%.

Consider `OC(COc1ccccc1)CN1CCc2c(ncn2C2CC2)C1` (stereo not given), for which the Percent Effect was -25.6%.

As to `Cc1cc(C(F)(F)F)nn1CC(C)C(=O)Nc1ccncc1` (stereo not given), the Percent Effect is -18.1%.

As for `Cc1nc(C)n(CC2CCCN(Cc3nnc(C(C)(C)C)o3)C2)n1` (stereo not given), the Percent Effect is 1.5%.

For the compound `CCc1nc(C2CCCN2Cc2nccn2Cc2ccccc2)no1` (stereo not given), the Percent Effect was found to be 12.2%.
